Test results from PubChem BioAssay (NCATS).
Inconclusive results are not listed. Calls of active or inactive are those of the source. Calls follow the shape of the full dose curve; tested in HEK293 reporter line.

Experiment: qHTS for Inhibitors of the Functional Ribonucleoprotein Complex (vRNP) of Lassa (LASV) Arenavirus: Viability assay - alamar blue signal for LASV Primary Screen (AID 1347083)
Conditions: cell viability, alamar blue fluorescence (LASV minigenome counter-screen); series mostly up to 57.5 µM; activity change, negative = reduced viability: at the top concentration
% is scaled to controls: 0 for no effect and ±100 for the full control effect; potency is read from the fitted curve at half-maximal effect.
Also: nearly all actives have a fitted effect of over 80% in size.

| Compound | Potency | activity change, negative = reduced viability |
| --- | --- | --- |
| Cc1cc(-c2ccc(CC(=O)Nc3ccc(-c4cccnc4)cc3)cc2)ccn1 | 19.3 µM (active) |  |
| CCOc1cc(C(=O)Nc2ccc(Cl)c(-c3nc4ccccc4[nH]3)c2)cc(OCC)c1OCC | 17.2 µM (active) |  |
| O=C(O)c1ccc(-c2cc3cccnc3c(-c3ccc4nonc4c3)n2)cc1 |  | -34.7% (inactive) |
| CN1CCC(CNc2ccc3ncc(-c4cccc(OC(F)(F)F)c4)n3n2)CC1 | 17.2 µM (active) |  |
| CN1CCN(c2ccc3nc(-c4c(N)c5c(F)cccc5[nH]c4=O)[nH]c3c2)CC1 | 2.17 µM (active) |  |
| COc1cc2c(cc1OC)[C@@H]1C(=O)c3ccc4c(c3O[C@@H]1CO2)C=CC(C)(C)O4 | 1.93 µM (active) |  |
| Cn1c(=O)c(F)c(Nc2ccc(I)cc2F)c2c(=O)n(C[C@@H](O)CO)cnc21 | 4.85 µM (active) |  |

Experiment: qHTS for Inhibitors of the Functional Ribonucleoprotein Complex (vRNP) of Lymphocytic Choriomeningitis Arenaviruses (LCMV): Viability assay - alamar blue signal for LCMV Primary Screen (AID 1347085)
Conditions: alamar blue viability counter-screen, LCMV vRNP screen cells; series mostly up to 57.5 µM; activity change, negative = lower viability: at the top concentration

| Compound | activity change, negative = lower viability | Potency |
| --- | --- | --- |
| CC(C)(C)c1cc(NC(=O)Nc2ccc(-c3cn4c(n3)sc3cc(OCCN5CCOCC5)ccc34)cc2)no1 | -22% (inactive) |  |
| N#Cc1ccc(NC(=O)Nc2ccccc2Br)c2n[nH]nc12 | -4.39% (inactive) |  |
| Cc1ccnc(NS(=O)(=O)c2ccc(NC(=O)Nc3ccc(S(=O)(=O)Nc4nccc(C)n4)cc3)cc2)n1 |  | 0.685 µM (active) |
| C=C[C@@H]1CN2CCC1C[C@H]2[C@H](O)c1ccnc2ccccc12 (stereo not given in full) | -24.1% (inactive) |  |
| O=c1cc(N2CCOCC2)oc2c(-c3cccc4c3sc3ccccc34)cccc12 | -22.4% (inactive) |  |
| CC(C)(N)C(=O)N[C@H](COCc1ccccc1)C(=O)N1CCC2(CC1)CN(S(C)(=O)=O)c1ccccc12 | -26.2% (inactive) |  |
| CS(=O)(=O)c1ccc(C(=O)Nc2ccc(Cl)c(-c3ccccn3)c2)c(Cl)c1 | -23.9% (inactive) |  |
| COc1cc2nccc(Oc3ccc(NC(=O)Nc4cc(C)on4)c(Cl)c3)c2cc1OC |  | 17.2 µM (active) |
| Cc1cnc(Nc2ccc(OCCN3CCCC3)cc2)nc1Nc1cccc(S(=O)(=O)NC(C)(C)C)c1 | -15.1% (inactive) |  |
| CNc1nccc(-c2cccnc2Oc2cc(C(=O)Nc3cccc(C(F)(F)F)c3)ccc2C)n1 | -12.3% (inactive) |  |
| Cn1c(NCCN(CCO)CCCc2ccc([N+](=O)[O-])cc2)cc(=O)n(C)c1=O | 6.77% (inactive) |  |
| Cc1cccc(-c2[nH]ncc2-c2ccc3ncccc3n2)n1 | -2.83% (inactive) |  |
| CN1C(=O)c2ccccc2C1=O | 7.51% [at 115 µM] (inactive) |  |
| O=C(C1CC1)N1CC[C@@H](Cn2c(-c3ccc(-c4ccc5occc5c4)cc3)nc3cnccc32)C1 |  | 10.9 µM (active) |
| O=C(Nc1ccc(F)c(C(F)(F)F)c1)Nc1nnc(-c2ccncc2)s1 |  | 13.7 µM (active) |
| Cc1ccc(F)c(NC(=O)Nc2ccc(-c3cccc4[nH]nc(N)c34)cc2)c1 | -56.1% (inactive) |  |
| CNCc1ccc(-c2[nH]c3cc(F)cc4c3c2CCNC4=O)cc1 | -12.6% (inactive) |  |
| NC(=O)c1c(OCc2c(F)cc(Br)cc2F)nsc1NC(=O)NCCCCN1CCCC1 | -22.2% (inactive) |  |
| CC(C)Oc1cc(Nc2nc(N[C@@H](C)c3ccc(F)cn3)ncc2Cl)[nH]n1 | -20.6% (inactive) |  |
| COCCNCCCn1c(C(=O)CF)c(-c2ccc(C)cc2)c2c(N)ncnc21 | -9.81% (inactive) |  |
| COCC(=O)NCC=Cc1ccc2ncnc(Nc3ccc(Oc4ccc(C)nc4)c(C)c3)c2c1 | 4.56% (inactive) |  |
| O=C(c1cc(Cc2n[nH]c(=O)c3ccccc23)ccc1F)N1CCN(C(=O)C2CC2)CC1 | -55.7% (inactive) |  |
| CCOc1ccn(-c2ccc(F)cc2)c(=O)c1C(=O)Nc1ccc(Oc2ccnc(N)c2Cl)c(F)c1 | -19.1% (inactive) |  |
